Rows were chosen to be rich in hits. Some 4.2% of all compounds tested hit in one or more screens of this group.
CCHF vOTU inh: blocks the CCHF virus ovarian tumor domain protease; inhibition, % at 11.5 µM; AID 651958; CCHFV vOTU protease, Pep-AMC fluorescence; 0.55% of 370,000 active
Mtb betalactam: beta-lactam sensitization of Mtb H37Rv; M. tuberculosis H37Rv growth with meropenem, percent inhibition; inhibition, % at 25 µM; 0.27% of 330,000 active; AID 434955; call rule not given here;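 further: growth measured after seven days incubation then overnight dye step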
Mtb FBA inh: inhibitors of M. tuberculosis fructose-bisphosphate aldolase. P9WQA3. purified M. tuberculosis FBA, fluorescence read-out. inhibition, % at 1 µM. 2.3% of 360,000 active; in the data active means inhibition above about 27%
RecA splice inh: inhibitors of M. tuberculosis RecA intein splicing. P9WHJ3. cell-free RecA intein splicing, fluorescence. inhibition, % (test concentration not listed). 0.75% of 290,000 active. AID 2221; in the data active means inhibition above about 30%
Target sequence (P9WHJ3 whole entry, looked up, canonical isoform): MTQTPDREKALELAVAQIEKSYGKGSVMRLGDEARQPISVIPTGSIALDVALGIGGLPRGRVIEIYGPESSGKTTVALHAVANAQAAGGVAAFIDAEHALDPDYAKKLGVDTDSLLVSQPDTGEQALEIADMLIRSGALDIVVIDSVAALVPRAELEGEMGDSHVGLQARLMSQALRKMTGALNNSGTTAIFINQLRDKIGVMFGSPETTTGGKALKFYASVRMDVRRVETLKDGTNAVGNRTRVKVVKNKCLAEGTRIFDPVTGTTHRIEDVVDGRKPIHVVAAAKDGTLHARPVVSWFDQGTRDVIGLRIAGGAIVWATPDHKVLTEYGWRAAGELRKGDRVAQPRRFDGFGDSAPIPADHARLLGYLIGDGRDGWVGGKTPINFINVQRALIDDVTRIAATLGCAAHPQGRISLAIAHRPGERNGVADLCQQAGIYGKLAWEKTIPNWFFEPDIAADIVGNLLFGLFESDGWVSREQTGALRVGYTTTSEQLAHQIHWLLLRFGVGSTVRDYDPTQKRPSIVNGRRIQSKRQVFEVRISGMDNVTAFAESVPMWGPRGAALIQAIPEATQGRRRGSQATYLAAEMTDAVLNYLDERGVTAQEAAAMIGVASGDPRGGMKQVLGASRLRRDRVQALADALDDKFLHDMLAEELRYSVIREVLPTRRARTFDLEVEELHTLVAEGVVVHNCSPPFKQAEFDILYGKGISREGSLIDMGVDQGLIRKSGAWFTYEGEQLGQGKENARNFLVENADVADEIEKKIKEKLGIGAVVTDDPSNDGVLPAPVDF
GDH-TPI counter-1: inhibits GDH-TPI coupling enzymes, artifact for Mtb FBA screen; GDH-TPI coupled enzyme counterscreen, NADH absorbance; AID 588335; 1.2% of 360,000 active; inhibition, % at 4.8 µM
Mtb FBA inh conf: Mtb FBA inhibition, confirmed. shares compounds with Mtb FBA inh. purified M. tuberculosis FBA, fluorescence read-out. inhibition, % at 1 µM. 78% of 5,600 active. AID 651616; in the data active means inhibition above about 27%
GDH-TPI counter-2: counter-screen for M. tuberculosis FBA inhibitors: GDH-TPI coupled enzyme inhibition; shares compounds with Mtb FBA inh; GDH-TPI coupled enzyme counterscreen, fluorescence; inhibition, % at 1 µM; 81% of 5,600 active; AID 652141; in the data active means inhibition above about 10%
GDH-TPI DR: counter-screen for M. tuberculosis FBA inhibitors: GDH-TPI dose response; shares compounds with Mtb FBA inh; GDH-TPI coupled enzyme assay, fluorescence, artifact counterscreen; IC50, µM; 79% of 170 active; AID 652145; call rule not given here
Numbers stand for hits; - = inactive; ? = inconclusive; . = no result given; + = active, no number. Unless noted, no stated cut-off is given here; in the data, active means inhibition above about 30%; inactive means the rest.

SMILES | CCHF vOTU inh | Mtb betalactam | Mtb FBA inh | RecA splice inh | GDH-TPI counter-1 | Mtb FBA inh conf | GDH-TPI counter-2 | others
O=C(c1cc(Br)cc(Br)c1)N1CCC(Oc2cccnc2)CC1 | - | . | . | . | . | . | .
CCCCCN1CCCCC(NC(=O)c2ccccc2C)C1=O (stereo not given) | - | . | . | . | . | . | .
Clc1cccc(CSc2ncnc3sc4c(c23)CCCC4)c1 | - | . | . | . | . | . | .
CCN1CC=C2C(C#N)=C(N)C(C#N)(C#N)C(CCc3ccccc3)C2C1 (stereo not given) | - | - | 36 | . | - | 74 | 65
CSCCCNC(=O)c1cn(C(C)c2ccccc2)nn1 (stereo not given) | - | . | . | . | . | . | .
O=C(O)c1ccc(COc2ccc3c4c(c(=O)oc3c2)CCC4)o1 | - | - | 34 | - | - | 95 | 64
Cc1cccc(N2C(=O)NC(=O)/C(=C/c3ccc(N4CCOCC4)cc3)C2=O)c1 | - | - | - | - | - | . | .
COc1ccccc1N1C(=O)NC(=O)/C(=C/c2ccc3c4c(cccc24)CC3)C1=O | - | - | 38 | - | - | - | - | GDH-TPI DR=3.9
COc1ccc(CCN(Cc2cccs2)S(=O)(=O)c2ccc(C)s2)cc1OC | - | . | . | . | . | . | .
CC(NCc1ccco1)C(=O)N1CCCN(C)CC1 (stereo not given) | - | . | . | . | . | . | .
O=C(NC1CCCCN(Cc2cccc(Cl)c2)C1=O)C1CCCCC1 (stereo not given) | - | . | . | . | . | . | .
COc1cc(C(=O)NCCN2C(=O)S/C(=C\c3cccs3)C2=O)cc(OC)c1OC | - | - | - | - | - | . | .
CC(C)CNC(=O)OCc1cn(Cc2ccc(Cl)cc2)nn1 | - | . | . | . | . | . | .
CC(=O)/C(=C/Nc1ccc(Oc2ccccc2)cc1)c1ccccc1 | - | - | - | - | - | . | .
COc1cc(NC(=O)c2ccccc2)c(C)cc1NC(=O)CSc1nnc(-c2ccco2)n1Cc1ccco1 | - | . | . | . | . | . | .
CN(C(=O)c1ccncc1)c1nnc(-c2ccncc2)s1 | . | - | 42.6 | - | - | 91.8 | 81.0
CC1CCc2c(sc(Nc3nc4c(F)cccc4s3)c2C(N)=O)C1 (stereo not given) | - | - | 28 | - | - | 113 | 99
N#Cc1c(N2CCCCC2)nc(N)c2c(N)nc3c(c12)CC(c1ccccc1)O3 (stereo not given) | - | - | 30 | - | - | 122 | 102
COc1ccc(-c2nc3c(c(=O)[nH]c(=O)n3Cc3ccccc3)n2CCO)cc1 | - | - | 39 | - | - | 170 | 143
O=c1oc2cc(OCc3nn[nH]n3)ccc2c2c1CCCC2 | - | - | 89 | - | - | - | -
COc1ccc(C(=O)OCCCN(C)C2CN(Cc3cn(Cc4cccc(F)c4)nn3)S(=O)(=O)C2)cc1OC (stereo not given) | - | . | . | . | . | . | .
Cc1c(Cc2ccccc2)c(=O)oc2cc(OC(=O)c3ccccc3)ccc12 | - | - | - | - | - | . | .
Cc1c(OCC(=O)NCc2ccncc2)ccc2c3c(c(=O)oc12)CCCC3 | - | - | - | - | - | . | .
C=CCN1[C@H](CC(C)C)COc2cccc(F)c2S1(=O)=O | - | . | . | . | . | . | .
O=C(NCc1ccco1)C1CCCN(S(=O)(=O)c2ccccc2F)C1 (stereo not given) | - | . | . | . | . | . | .
SMILES | CCHF vOTU inh | Mtb betalactam | Mtb FBA inh | RecA splice inh | GDH-TPI counter-1 | Mtb FBA inh conf | GDH-TPI counter-2 | others
O=Cc1cn(-c2ccccc2)nc1-c1cc2cc(O)ccc2oc1=O | - | - | 32 | - | 34 | 82 | 57
CS(=O)(=O)NN1C(=O)c2ccccc2NC1c1ccccc1 (stereo not given) | - | - | 34 | . | - | - | - | GDH-TPI DR=5.4
O=C(O)C1CC=C(Cl)CC1C(=O)NC1CCCCC1 (stereo not given) | . | - | 28 | - | - | 160 | 108
COc1ccc(C2Nc3ccccc3C(=O)N2Cc2ccco2)cc1COc1ccc(NC(C)=O)cc1 (stereo not given) | - | - | 40.6 | - | - | - | -
Cc1ccc2[nH]c(=O)c3cc(C(=O)NCCN4CCN(C)CC4)sc3c2c1 | - | ? | 49.4 | - | - | 196.0 | 159.4
CCCn1nnnc1NCc1c(F)cccc1Cl | - | - | 68.3 | - | - | - | -
O=C1NC(=O)c2cc(NC(=O)C3CCCO3)ccc21 (stereo not given) | - | - | 38 | - | - | - | - | GDH-TPI DR=4.2
COC(=O)c1cc(C(=O)OC)n(Cc2ccc(Cl)cc2Cl)n1 | - | - | - | . | - | . | .
COc1ccc2nc3oc(C(=O)N4CC(C)CC(C)C4)cc3cc2c1 (stereo not given) | . | - | 55.6 | - | - | - | -
O=C1Nc2ccc(S(=O)(=O)NCC3CCCO3)c3cccc1c23 (stereo not given) | - | - | 50 | - | - | 47 | 31
C=CCNC(=O)c1ccc2nc(-c3ccccc3)c(-c3ccccc3)nc2c1 | - | - | 32 | - | - | + | 175
O=C(Nc1c2ccccc2nc2ccccc12)C(Cl)(Cl)Cl | . | - | 90.1 | - | - | - | -
O=C(Cc1ccc(Cl)cc1)Nc1ccc2c(c1)C(=O)NC2=O | - | - | 60 | - | - | 51 | 35
O=C(NCc1ccc(C(=O)NCC2CCCO2)cc1)c1cccc(Br)c1 (stereo not given) | - | . | . | . | . | . | .
CCNC(=O)N(C)[C@H]1C[C@H]2c3[nH]c4c(-c5cccc(C)c5)cccc4c3CCN2C(=O)[C@H]1[C@H](C)O | - | . | . | . | . | . | .
O=Cc1ccc(O)c(O)c1 | - | - | - | - | - | . | .
COCCNC(=O)c1cc2c(s1)-c1ccc(Cl)cc1SC2 | - | - | 45.6 | - | - | 173.9 | 160.1
COCCN1C(=O)[C@H]2C[C@@]13O[C@H](c1ccccn1)N=C3CC1c3ccccc3C[C@@]12C (stereo not given in full) | - | . | . | . | . | . | .
Cc1cccc(NC(=O)Cn2c(/C=C/c3ccccc3)nc3ccccc32)c1 | - | - | 32 | - | - | 42 | 34
Cc1ccc(Nc2nc(N3CCOCC3)nc(N3CCOCC3)n2)cc1 | - | - | - | - | - | . | .
Cc1cc(C)cc(C(=O)OCCCN(C)C2CN(Cc3cn(Cc4ccccc4F)nn3)S(=O)(=O)C2)c1 (stereo not given) | - | . | . | . | . | . | .
CC1=NN(c2ccccc2)C(=O)/C1=C\c1c(C)[nH]n(-c2ccccc2)c1=O | - | - | - | - | - | . | .
O=C(c1ccccc1)n1ccc2ccc(-c3ccc4ccn(C(=O)c5ccccc5)c4c3)cc21 | - | . | . | . | . | . | .
CN(C(=O)C1CCCO1)c1nnc(-c2ccncc2)s1 (stereo not given) | - | - | 63.0 | - | - | 104.5 | 89.0
COC(=O)Cc1c(C)c2ccc(OC(=O)c3ccccc3)cc2oc1=O | - | - | 79 | - | - | 99 | 90

High-throughput results: PubChem, several laboratories
